Reference: a collection of fitness landscapes (doi:10.1016/j.celrep.2020.107928)
Over roughly 81,000 sequences, “one-hybrid fitness for binding NBS DNA” has its median near -0.1; the highest 2% begin near 0.36. What follows is part of a selection rich in the highest values, with near analogues and random picks from the rest.

B1: Caulobacter ParB omega fusion; a variant is named by its letters at X, in order, B8GW30 (parent)
chain: MESVVVGEPGMSEGRRGLGRGLSALLGEVDAAPAQAPGEQLGGSREAPIEILQRNPDQPRRTFREEDLEDLSNSIREKGVLQPILVRPSPDTAGEYQIVAGERAWRAAQRAGLKTVPIMVRELDDLAVLEIGIIENVQRADLNVLEEALSYKVLMEKFERTQENIAQTIGKSXSHVANXMRLLXLPDEVQSYLVSGELTAXHARAIAAAADPVALAKQIIEGGLSVRETEALARKAPNLSAGKSKGGRPPRVKDTDTQALESDLSSVLGLDVSIDHRGSTGTLTITYATLEQLDDLCNRLTRGI

Variants of: B1
Test: one-hybrid fitness for binding NBS DNA (the Noc-binding site; scaled: cognate 1, non-cognate 0); higher = stronger binding
Conditions: with NBS DNA site
Method in brief: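 Pre- and post-selection plasmids were Illumina-sequenced, three replicate libraries were pooled, and any variant with under 10 reads was removed. The libraries were Caulobacter ParB with four specificity codons randomised, selected in E. coli USO through a HIS3 reporter whose site is 19 bp from the promoter. Cells grew 48 hours at 37°C on M9 without histidine, with 0.1 mM IPTG and 5 mM 3-AT. Fitness is the log change in variant-to-wild-type read ratio, rescaled against cognate and non-cognate.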

Row | Variant | one-hybrid fitness for binding NBS DNA
1 | SCIR | ≤ 0.2
2 | RESS | ≤ 0.2
3 | WPIG | ≤ 0.2
4 | WPLC | ≤ 0.2
5 | PERM | ≤ 0.2
6 | FMPK | 0.314
7 | RISS | 0.358
8 | SLQG | ≤ 0.2
9 | DCLR | ≤ 0.2
10 | PTRA | ≤ 0.2
11 | RWVV | ≤ 0.2
12 | QWNR | 0.304
13 | QMMQ | ≤ 0.2
14 | CVMR | ≤ 0.2
15 | TNHL | ≤ 0.2
16 | ESDR | ≤ 0.2
17 | LVTW | ≤ 0.2
18 | PNSF | ≤ 0.2
19 | LPGR | ≤ 0.2
20 | QLIH | ≤ 0.2
21 | RCKG | ≤ 0.2
22 | RRKG | 0.461
23 | RRVG | 0.298
24 | RRNM | 0.428

Row | Variant | one-hybrid fitness for binding NBS DNA
25 | RRDM | ≤ 0.2
26 | RCNM | ≤ 0.2
27 | YVLT | ≤ 0.2
28 | LIAF | ≤ 0.2
29 | KLGG | ≤ 0.2
30 | ELRQ | ≤ 0.2
31 | RSSE | ≤ 0.2
32 | GPWL | ≤ 0.2
33 | QAGA | 0.221
34 | QCGA | 0.364
35 | QRGA | 0.653
36 | QSGA | 0.291
37 | QHGA | 0.208
38 | QLGA | ≤ 0.2
39 | PSYL | ≤ 0.2
40 | ACER | ≤ 0.2
41 | PNTQ | ≤ 0.2
42 | RIAN | ≤ 0.2
43 | RLFR | 0.247
44 | RHAD | ≤ 0.2
45 | RHFR | 0.206
46 | RIFR | 0.243
47 | RAAR | 0.385
48 | RLAR | 0.42

Row | Variant | one-hybrid fitness for binding NBS DNA
49 | RLAN | ≤ 0.2
50 | RAAN | ≤ 0.2
51 | RAFR | 0.27
52 | RIAR | 0.384
53 | RHAR | 0.427
54 | RMFS | 0.221
55 | FGDR | ≤ 0.2
56 | GIAC | ≤ 0.2
57 | MKIR | ≤ 0.2
58 | FHKW | ≤ 0.2
59 | PVKH | ≤ 0.2
60 | TANL | ≤ 0.2
61 | VPPG | ≤ 0.2
62 | KWAS | ≤ 0.2
63 | RFAR | 0.242
64 | RSFR | 0.28
65 | RSAR | 0.438
66 | RPAR | ≤ 0.2
67 | RCAR | 0.529
68 | RSAH | ≤ 0.2
69 | PHEL | ≤ 0.2
70 | IQNS | ≤ 0.2
71 | WRET | ≤ 0.2
72 | AVER | ≤ 0.2

Row | Variant | one-hybrid fitness for binding NBS DNA
73 | TMML | ≤ 0.2
74 | YKDN | ≤ 0.2
75 | YKNR | ≤ 0.2
76 | YKNT | ≤ 0.2
77 | YKDS | 0.297
78 | YKYT | ≤ 0.2
79 | YKDT | 0.385
80 | YKDR | 0.512
81 | YKYR | ≤ 0.2
82 | YKDH | 0.692
83 | PGCP | ≤ 0.2
84 | ARAS | ≤ 0.2
85 | RMPC | ≤ 0.2
86 | IYSS | ≤ 0.2
87 | KREW | ≤ 0.2
88 | VDGI | ≤ 0.2
89 | QVNY | ≤ 0.2
90 | CDAR | ≤ 0.2
91 | CPEM | ≤ 0.2
92 | GLTI | ≤ 0.2
93 | PMWG | ≤ 0.2
94 | RAKT | 0.623
95 | RAKN | ≤ 0.2
96 | RMKT | 0.606

Row | Variant | one-hybrid fitness for binding NBS DNA
97 | RAVT | 0.237
98 | RFVT | ≤ 0.2
99 | RSVT | 0.238
100 | RFKT | 0.512
101 | RSKP | ≤ 0.2
102 | NFKT | ≤ 0.2
103 | RMVT | 0.296
104 | RMKM | 0.216
105 | RSKT | 0.618
106 | PIPI | ≤ 0.2
107 | SQAS | ≤ 0.2
108 | ERWR | ≤ 0.2
109 | DMMR | ≤ 0.2
110 | DFLL | ≤ 0.2
111 | AIKF | ≤ 0.2
112 | LHHN | ≤ 0.2
113 | WGHS | ≤ 0.2
114 | RCSQ | ≤ 0.2
115 | RPKT | ≤ 0.2
116 | RIVT | 0.243
117 | RIKN | ≤ 0.2
118 | RHKD | ≤ 0.2
119 | REKT | ≤ 0.2
120 | RHVT | ≤ 0.2

Row | Variant | one-hybrid fitness for binding NBS DNA
121 | RHKT | 0.578
122 | RIKT | 0.623
123 | RCKT | 0.653
124 | HNER | ≤ 0.2
125 | YSVR | ≤ 0.2
126 | NNAI | ≤ 0.2
127 | ECLL | ≤ 0.2
128 | LKEG | ≤ 0.2
129 | QIAT | 0.28
130 | QSAP | ≤ 0.2
131 | QLAH | ≤ 0.2
132 | QSAN | ≤ 0.2
133 | QPAT | ≤ 0.2
134 | QAAT | 0.401
135 | QCAT | 0.533
136 | QAFT | 0.326
137 | QLFT | 0.289
138 | QSAT | 0.395
139 | QAAH | ≤ 0.2
140 | QLAT | 0.396
141 | DLIW | ≤ 0.2
142 | GYPG | ≤ 0.2
143 | MTVA | ≤ 0.2
144 | ELQY | ≤ 0.2

Row | Variant | one-hybrid fitness for binding NBS DNA
145 | NMPC | ≤ 0.2
146 | YMLA | ≤ 0.2
147 | PNNH | ≤ 0.2
148 | STTR | ≤ 0.2
149 | GQTC | ≤ 0.2
150 | PTRL | ≤ 0.2
151 | ITAS | ≤ 0.2
152 | QHAT | 0.41
153 | QHAD | ≤ 0.2
154 | QHFT | 0.312
155 | IDNR | 0.348
156 | HTGM | ≤ 0.2
157 | DSKV | ≤ 0.2
158 | QSAS | 0.356
159 | QRAE | 0.332
160 | QRAF | 0.302
161 | QRAD | 0.25
162 | QRAS | 0.684
163 | QSFS | 0.256
164 | QRAP | 0.264
165 | QRAH | 0.583
166 | QCAS | 0.451
167 | QPAS | ≤ 0.2
168 | QPFS | ≤ 0.2

Row | Variant | one-hybrid fitness for binding NBS DNA
169 | QCFS | 0.397
170 | LCKS | ≤ 0.2
171 | STRH | ≤ 0.2
172 | SLSS | ≤ 0.2
173 | AMPP | ≤ 0.2
174 | HDRS | ≤ 0.2
175 | NECS | ≤ 0.2
176 | AAGK | ≤ 0.2
177 | QPEY | ≤ 0.2
178 | QRFD | ≤ 0.2
179 | QRAQ | 0.412
180 | QCAM | ≤ 0.2
181 | QRFP | 0.201
182 | QRAC | 0.391
183 | QRFS | 0.597
184 | QRFM | 0.22
185 | QRFC | 0.289
186 | QRFQ | 0.226
187 | QCAQ | ≤ 0.2
188 | QCAC | ≤ 0.2
189 | QRAM | 0.404
190 | QSIQ | ≤ 0.2
191 | KPVS | ≤ 0.2
192 | YYMR | ≤ 0.2

Row | Variant | one-hybrid fitness for binding NBS DNA
193 | RFQM | ≤ 0.2
194 | GDHK | ≤ 0.2
195 | LAMD | ≤ 0.2
196 | SSIR | ≤ 0.2
197 | QRAN | 0.39
198 | QRFN | 0.353
199 | QCAN | ≤ 0.2
200 | RKVN | ≤ 0.2
201 | RKVS | 0.426
202 | RKKD | ≤ 0.2
203 | RKKY | 0.38
204 | RKKP | ≤ 0.2
205 | RKYY | ≤ 0.2
206 | RKVD | ≤ 0.2
207 | RKRY | 0.366
208 | RKDY | ≤ 0.2
209 | RKVY | ≤ 0.2
210 | RCKY | 0.318
211 | RKKS | 0.653
212 | HLAI | ≤ 0.2
213 | KRLI | ≤ 0.2
214 | TRHK | ≤ 0.2
215 | TTRF | ≤ 0.2
216 | RAYA | ≤ 0.2

Row | Variant | one-hybrid fitness for binding NBS DNA
217 | ISTD | ≤ 0.2
218 | AALA | ≤ 0.2
219 | TDSY | ≤ 0.2
220 | AIFT | ≤ 0.2
221 | PYDR | ≤ 0.2
222 | VNLC | ≤ 0.2
223 | PDQF | ≤ 0.2
224 | RKVH | 0.211
225 | RKKH | 0.465
226 | RKKN | 0.252
227 | LEGG | ≤ 0.2
228 | TKHA | ≤ 0.2
229 | QTGN | 0.255
230 | QTGS | 0.557
231 | QTGD | ≤ 0.2
232 | QTGH | 0.424
233 | QTGP | ≤ 0.2
234 | QTGC | 0.246
235 | LWYM | ≤ 0.2
236 | PADY | ≤ 0.2
237 | QSYS | 0.337
238 | QSRS | 0.64
239 | QCIS | 0.364
240 | QPYS | ≤ 0.2

Row | Variant | one-hybrid fitness for binding NBS DNA
241 | QSPS | ≤ 0.2
242 | QSIS | 0.232
243 | CWRG | ≤ 0.2
244 | QCPS | 0.299
245 | CWIG | 0.406
246 | CWIS | ≤ 0.2
247 | QCYS | 0.432
248 | QCDS | 0.28
249 | PLRP | ≤ 0.2
250 | SMYN | ≤ 0.2
251 | RGCR | ≤ 0.2
252 | TCIC | ≤ 0.2
253 | TTYN | ≤ 0.2
254 | TLLD | ≤ 0.2
255 | KIRT | ≤ 0.2
256 | QPRS | ≤ 0.2
257 | QCRP | 0.352
258 | QCRS | 0.748
259 | RFTS | 0.285
260 | RATS | 0.433
261 | RLTP | ≤ 0.2
262 | RPTS | ≤ 0.2
263 | RLTS | 0.396
264 | RCTS | 0.516

Row | Variant | one-hybrid fitness for binding NBS DNA
265 | RLTH | ≤ 0.2
266 | RATD | ≤ 0.2
267 | RTTS | 0.484
268 | RTTH | 0.24
269 | RTTP | ≤ 0.2
270 | RATH | ≤ 0.2
271 | YRMT | ≤ 0.2
272 | EQDS | ≤ 0.2
273 | AANY | ≤ 0.2
274 | LYKT | ≤ 0.2
275 | ECMG | ≤ 0.2
276 | FKTC | ≤ 0.2
277 | RITS | 0.384
278 | RKTD | ≤ 0.2
279 | RSTS | 0.433
280 | RKTS | 0.583
281 | RHTN | ≤ 0.2
282 | RHTP | ≤ 0.2
283 | RSTH | ≤ 0.2
284 | RKTH | 0.233
285 | RITH | ≤ 0.2
286 | RSTD | ≤ 0.2
287 | RHTS | 0.446
288 | RITN | ≤ 0.2

Row | Variant | one-hybrid fitness for binding NBS DNA
289 | LQLL | ≤ 0.2
290 | ECRD | ≤ 0.2
291 | QQMC | ≤ 0.2
292 | IARN | ≤ 0.2
293 | SSHP | ≤ 0.2
294 | VQNC | ≤ 0.2
295 | RMTS | 0.433
296 | RMTD | ≤ 0.2
297 | RMTN | ≤ 0.2
298 | YHNT | ≤ 0.2
299 | PFSK | ≤ 0.2
300 | QKMD | ≤ 0.2
301 | QRMQ | 0.385
302 | QRMK | 0.404
303 | QKMH | ≤ 0.2
304 | QSMS | 0.302
305 | QKMS | 0.414
306 | QCMS | 0.379
307 | QAMQ | ≤ 0.2
308 | QPMS | ≤ 0.2
309 | QSMK | ≤ 0.2
310 | QSMQ | ≤ 0.2
311 | QCMK | ≤ 0.2
